Consider 35 compounds from PubChem BioAssay AID488899 (Broad Institute, 2010).

Each structure is given as a SMILES string. Where “and” joins values, the source holds several entries; their conditions need not be identical. Equal entries are not always repeated. The whole screen tested about 330,000 compounds, of which about 2,800 (0.85%) were called active.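 Rule for the calls: active = mean inhibition across replicates of 60% or more, whatever share of single replicates reaches that level; inconclusive = some that reach 60%, reason not given; inactive = mean inhibition across replicates below 60%.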 This excerpt belongs to a sample that is enriched for actives.

What is called inhibition is the relative decrease from the control value, in per cent.

The nature of the assay: inhibitors of MITF-dependent TRPM1 promoter reporter, primary screen, cell-based, SK-MEL-5, single point, luciferase (AID 488899). The conditions noted are these: SK-MEL-5 TRPM1 promoter luciferase, 24 h; at 12.5 µM; active compounds read high.
Take `CCCCCCCCCCCCn1ccc(=N)cc1`: the inhibition was 80.1% (active).
As to `Cn1c(O)c(C=Nc2ccc3c(c2)CCC3)c(=O)n(C)c1=O`, the inhibition was -24.2% (inactive).
Regarding `CC12CN3CC(C)(CN(C1)C3c1cccs1)C2` (stereo not given), the inhibition is -13% (inactive).
For `O=C(O)CCn1cc(C=C2C(=O)NC(=S)NC2=O)c(-c2cccc(Br)c2)n1`, the inhibition is 4.06% (inactive).
Take `C[C@]12CC[C@H](O)C[C@H]1CC[C@@H]1C2CC[C@]2(C)[C@@H](C3=CC(=O)OC3)[C@@H](O)C[C@]12O` (stereo not given in full): the inhibition was 80.6% (active).
With `CN(C)C(=O)NC(O)C(Cl)(Cl)Cl` (stereo not given), the inhibition was 8.39% (inactive).
In the case of `CC(=O)OC1C2(CC3N4C(=O)C5(CO)SSC4(CC31O)C(=O)N5C)OC(C)C(C)(C)C2=O` (stereo not given), the inhibition was 112% (active).
With `Cc1cc2ccccn2c1C(C[N+](=O)[O-])c1c(F)cccc1Cl` (stereo not given), the inhibition is 7.17% (inactive).
As to `c1ccc(CCN2CCC3(CC2)OCCO3)cc1`, the inhibition is 9.66% (inactive).
Consider `Cc1cccc(NC(=O)N2CC3CC(C2)c2cccc(=O)n2C3)c1` (stereo not given), for which the inhibition was -3.6% (inactive).
Regarding `C[C@]12CCC3C(CC[C@H]4C[C@@H](O)CC[C@]34C)C1C[C@@H](O)[C@H]2O` (stereo not given in full), the inhibition is 2.08% (inactive).
As for `CCC(C)(O)C(=O)OC1C(=O)OC2CC3C(C)=CC(=O)C(O)C3(C)C3C4(O)OCC23C1C(C)C4O` (stereo not given), the figure is 72.8% (active).
With `CC(C)c1c(CN(C)C(C)Cc2ccccc2)n(C)n(-c2ccccc2)c1=O` (stereo not given), the inhibition was 9.81% (inactive).
Take `CC1CNCCN1c1ccc(Cl)cc1` (stereo not given): the inhibition was -17.8% (inactive).
On to `CCOc1ccc(-c2cc(C)[n+](CCN(CC)CC)c(-c3ccc(OCC)cc3)c2)cc1`, for which the inhibition is 69.6% (active).
As to `COC(=O)C1=C(c2cccc(OCc3ccccc3)c2)C[C@@H]2CC[C@H]1N2C(=O)NCc1ccc(Br)cc1`, the inhibition is -1.21% (inactive).
In the case of `COC(=O)C1=C(c2ccc3ccccc3c2)C[C@@H]2CC[C@H]1N2C(=O)NCCO`, the inhibition was -9.09% (inactive).
Turning to `CC1=C2C(=O)C3C(CC=C4CC(OC5OC(O)C(O)C(O)C5CO)CCC43C)C2CCC12OC1CC(C)CNC1C2C` (stereo not given), the inhibition is 0.655% (inactive).
As for `Cc1ccc(P(=S)(c2ccc(C)o2)N2CCOCC2)o1`, the inhibition is -0.096% (inactive).
In the case of `O=C(c1ccccc1)C(O)(CN1CCCCC1)c1ccccc1` (stereo not given), the inhibition was 3.2% (inactive).
`C[C@]12CCC3C(CC[C@H]4C[C@@H](O)CC[C@]34C)C1CC[C@@H]2O` (stereo not given in full): the inhibition was 6.32% (inactive).
Regarding `CC1CC=CCC12C(=O)NC(=S)NC2=O` (stereo not given), the inhibition was 6.98% (inactive).
As for `Fc1ccc(C2N3CCCN23)cc1` (stereo not given), the figure is 5.89% (inactive); as for `Cc1nn(Cc2ccccc2Cl)c(Cl)c1C(=O)OC(C(=O)NC(N)=O)C(C)C` (stereo not given), -9.08% (inactive).
`COC1C(O)C(C)OC(OC2CCC3(C=O)C(CCC4C3CCC3(C)C(C5=CC(=O)OC5)CCC43O)C2)C1O` (stereo not given): the inhibition is 74.9% (active).
On to `CC1C(=O)OC2CCN3CC=C(COC(=O)C(C)(O)C1(C)O)C23` (stereo not given), for which the inhibition is -1.22% (inactive).
On to `NCCc1c[nH]c2ccc(O)cc12`, for which the inhibition is 12.6% (inactive).
In the case of `O=c1c2ccccc2nc(/C=C/c2ccc(F)cc2)n1-c1ccccc1O`, the inhibition was -2.83% (inactive).
The same measure for `COC(=O)C1=C(c2ccc(-c3ccccc3)c(F)c2)C[C@@H]2CC[C@H]1N2C(=O)NCc1ccc(F)cc1`: -8.41% (inactive); for `N#Cc1ccc(Cn2cc(C(=O)c3ccco3)c3ccccc32)cc1`: 12.8% (inactive).
Consider `CC(=O)N(C1=NCCCS1)c1ccccc1F`, for which the inhibition is 6.66% (inactive).
As for `OCC#CC[N+]1(CC#Cc2ccccc2)CCCC1`, the inhibition is 2.94% (inactive).
The same measure for `CC1=CC(=Cc2sc3ccccc3[n+]2C)C=C(C)O1`: 69.6% (active); for `CN(C)C(=O)Oc1cc(OC(=O)N(C)C)cc(C(O)CNC(C)(C)C)c1` (stereo not given): -3.47% (inactive) and -8.18% (inactive); for `CCN1c2nc3c(C)cccn3c(=O)c2CC2(C(=O)N(C)C(=O)N(C)C2=O)C1C` (stereo not given): 0.643% (inactive).
